Test results reported in PubChem BioAssay (Tox21).
Inconclusive results are not listed. Entries that show only a call come without a potency. Values without a mark were called inactive. The source made the active and inactive calls. Unless noted, the call rests on the fitted dose curve; in most records, active means well fitted curve in the direction sought with a large enough effect in the repeat runs; inconclusive means weak or mixed curves; inactive means no such curve, though single readings can be large; an effect the other way counts as inactive or inconclusive.

Legend:
[1] = qHTS assay to identify small molecule agonists of the peroxisome proliferator-activated receptor delta (PPARd) signaling pathway - cell viability counter screen (AID 743211); further: nearly all actives have a fitted effect of over 55% in size
Summary of the method: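 PPARd-bla HEK293H cells (UAS-beta-lactamase reporter) were treated with compounds for 17 h at 37 C. Viability was then read in the same wells by CellTiter-Glo luminescence after 30 min at room temperature.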

[2] = target: Peroxisome proliferator-activated receptor delta (Homo sapiens) (UniProt Q03181); experiment: qHTS assay to identify small molecule agonists of the peroxisome proliferator-activated receptor delta (PPARd) signaling pathway (AID 743212; calls by dose curve)
Summary of the method: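 HEK293H UAS-bla reporter cells, human PPARd system; compounds delivered in DMSO after 5 h plating, then at 37 C. Beta-lactamase FRET read, 2 h RT substrate step.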

[3] = qHTS assay to identify small molecule antagonists of the peroxisome proliferator-activated receptor delta (PPARd) signaling pathway - cell viability counter screen (AID 743213); further: nearly all actives have a fitted effect of over 50% in size; further: potency means the concentration at half of the fitted maximal effect
Summary of the method: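 Same-well viability: cells pre-incubated 5 h, dosed with compound plus 300 nM L165041, kept 17 h at 37 C, FRET substrate 2 h RT, then CellTiter-Glo 30 min RT and luminescence.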

[4] = target: Peroxisome proliferator-activated receptor delta (Homo sapiens) (UniProt Q03181); experiment: qHTS assay to identify small molecule antagonists of the peroxisome proliferator-activated receptor delta (PPARd) signaling pathway (AID 743215; active means well fitted inhibition curve with a large enough effect in the signal ratio in the repeat runs, not every such curve was filed as active; the % refers to the signal ratio;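 further: cells stimulated with agonist L165041 at 300 nM final during compound exposure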; further: potency means the concentration at half of the fitted maximal effect)
Summary of the method: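 Antagonist-mode beta-lactamase reporter screen: HEK293H cells with UAS-bla under PPARd control, stimulated by 300 nM L165041 (final) alongside test compound for 17 h at 37 C, then FRET fluorescence after 2 h substrate incubation.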

[5] = qHTS assay to identify small molecule agonists of the farnesoid-X-receptor (FXR) signaling pathway - cell viability counter screen (AID 743218); further: nearly all actives have a fitted effect of over 45% in size
Summary of the method: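 In GeneBLAzer FXR-UAS-bla HEK 293T cells, compounds act for 16 h at 37 C. Cell viability is then scored in the reporter wells by CellTiter-Glo, 30 min at RT, luminescence.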

[6] = qHTS assay to identify small molecule antagonists of the farnesoid-X-receptor (FXR) signaling pathway - cell viability counter screen (AID 743221; active means well fitted cell-killing curve with a large enough effect in the repeat runs, not every such curve was filed as active; further: nearly all actives have a fitted effect of over 50% in size)
Summary of the method: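 FXR-UAS-bla HEK 293T cells were treated with test compounds plus chenodeoxycholic acid (50 uM final) for 16 h at 37 C. Cell viability in the same wells was then read as CellTiter-Glo luminescence after 30 min at room temperature.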

[7] = target: Vitamin D3 receptor (Homo sapiens) (UniProt P11473); experiment: qHTS assay to identify small molecule agonists of the vitamin D receptor (VDR) signaling pathway (AID 743222; calls by dose curve)
Summary of the method: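 Agonist activity measured in VDR-bla reporter cells. Exposure 16 h, 37C, 5% CO2; detection by B/G FRET substrate, 2 h RT.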

[8] = qHTS assay to identify small molecule agonists of the vitamin D receptor (VDR) signaling pathway - cell viability counter screen (AID 743224); further: series mostly up to about 63 µM; nearly all actives have a fitted effect of over 50% in size
Summary of the method: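 VDR-bla cell line, quantitative HTS format; 16 h compound incubation (37C, 5% CO2); ATP-based CellTiter-Glo luminescence measured in the reporter assay wells.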

[9] = qHTS assay to identify small molecule antagonists of the vitamin D receptor (VDR) signaling pathway - cell viability counter screen (AID 743225); further: nearly all actives have a fitted effect of over 50% in size; further: potency means the concentration at half of the fitted maximal effect
Summary of the method: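 VDR-bla HEK 293T cells, 4 h pre-incubation at 37C, then compound plus 1-alpha,25-dihydroxyvitamin D3 (3 nM final) for 16 h. After the beta-lactamase FRET read, CellTiter-Glo was added to the same wells; luminescence after 30 min at room temperature.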

[10] = qHTS assay to identify small molecule agonists of the NFkB signaling pathway (AID 1159509; active means well fitted curve in the direction sought with a large enough effect in the signal ratio in the repeat runs, not every such curve was filed as active; the % refers to the signal ratio; further: series mostly up to about 61 µM)
Summary of the method: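 After overnight attachment, reporter cells received test compounds, DMSO or positive controls and were incubated 5 hr at 37 C. FRET substrate was then added for 1.5 hr at room temperature before dual-emission fluorescence reading.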

[11] = qHTS assay to identify small molecule agonists of the NFkB signaling pathway - cell viability counter screen (AID 1159515; calls by dose curve; further: nearly all actives have a fitted effect of over 55% in size; further: potency means the concentration at half of the fitted maximal effect)
Summary of the method: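 Viability in NFkB-bla ME-180 cells was measured by CellTiter-Glo luminescence, 30 min room temperature, in wells already treated 5 hr with compounds and read for reporter FRET.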

[12] = qHTS assay to identify small molecule agonists of the endoplasmic reticulum stress response signaling pathway (AID 1159516; active means well fitted activation curve with a large enough effect in the signal ratio in the repeat runs, not every such curve was filed as active; the % refers to the signal ratio)
Summary of the method: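 ER stress element reporter (bla) in HeLa. 1,500 cells/well, overnight attachment; 5 hr compound; 2 hr RT substrate; dual-emission fluorescence.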

[13] = qHTS assay to identify small molecule antagonists of the retinoid-related orphan receptor gamma (ROR-gamma) signaling pathway - cell viability counter screen (AID 1159520); further: nearly all actives have a fitted effect of over 50% in size; further: potency means the concentration at half of the fitted maximal effect
Summary of the method: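 Cytotoxicity was read from cellular ATP (CellTiter-Glo luminescence) after 16 hr at 37 C with 1 uM doxycycline induction. The inducer was added 2 hr after compound transfer to Tet-on ROR gamma CHO cells.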

[14] = target: Nuclear receptor ROR-gamma (Homo sapiens) (UniProt P51449); experiment: qHTS assay to identify small molecule antagonists of the retinoid-related orphan receptor gamma (ROR-gamma) signaling pathway (AID 1159521; further: nearly all actives have a fitted effect of over 50% in size; further: potency means the concentration at half of the fitted maximal effect)
Summary of the method: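 Tet-on RORγ CHO cells carrying a ROR response element–luciferase reporter were pretreated with compounds for 2 h, then induced with 1 uM (final) doxycycline hyclate for 16 h at 37 C. Antagonism was read as decreased ONE-Glo luminescence.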

[15] = qHTS assay to identify small molecule agonists of the AP-1 signaling pathway - cell viability counter screen (AID 1159525; calls by dose curve; further: nearly all actives have a fitted effect of over 55% in size; further: potency means the concentration at half of the fitted maximal effect)
Summary of the method: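 Luminescent ATP readout (Cell Titer Glo, 30 min RT), normalised to DMSO and tetra n-octyl ammonium bromide controls. Cells were ME-180 AP-1-bla in 0.5% dialyzed FBS Opti-MEM, with a 5 h, 37 °C compound exposure.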

[16] = qHTS assay to identify small molecule agonists of the AP-1 signaling pathway (AID 1159526; calls by dose curve)
[17] = target: Bile acid receptor (Homo sapiens) (UniProt Q96RI1); experiment: qHTS assay to identify small molecule antagonists of the farnesoid-X-receptor (FXR) signaling pathway (AID 743217; active means well fitted inhibition curve with a large enough effect in the signal ratio in the repeat runs, not every such curve was filed as active; the % refers to the signal ratio)
Summary of the method: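 Beta-lactamase reporter under UAS control in HEK 293T cells; compound exposure 16 h at 37 °C in the presence of chenodeoxycholic acid (50 uM final); signal from B/G FRET substrate after 2 h at room temperature.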

[18] = target: Bile acid receptor (Homo sapiens) (UniProt Q96RI1); experiment: qHTS assay to identify small molecule agonists of the farnesoid-X-receptor (FXR) signaling pathway (AID 743220; active means well fitted activation curve with a large enough effect in the signal ratio in the repeat runs, not every such curve was filed as active; the % refers to the signal ratio)
Summary of the method: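 Beta-lactamase reporter under UAS control in GeneBLAzer FXR HEK 293T cells (5000/well) measured with LiveBLAzer FRET substrate after 2 h at room temperature. Compound exposure lasted 16 h at 37C.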

[19] = target: Vitamin D3 receptor (Homo sapiens) (UniProt P11473); experiment: qHTS assay to identify small molecule antagonists of the vitamin D receptor (VDR) signaling pathway (AID 743223; active means well fitted inhibition curve with a large enough effect in the signal ratio in the repeat runs, not every such curve was filed as active; the % refers to the signal ratio)
Summary of the method: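 VDR-bla cells were plated, incubated 4 h at 37C, then given compound and 1alpha,25-dihydroxyvitamin D3 (3 nM final). After 16 h at 37C, LiveBLAzer B/G FRET substrate was added for 2 h at room temperature and fluorescence read.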

Chain of Bile acid receptor (Homo sapiens) (Q96RI1 whole entry, looked up): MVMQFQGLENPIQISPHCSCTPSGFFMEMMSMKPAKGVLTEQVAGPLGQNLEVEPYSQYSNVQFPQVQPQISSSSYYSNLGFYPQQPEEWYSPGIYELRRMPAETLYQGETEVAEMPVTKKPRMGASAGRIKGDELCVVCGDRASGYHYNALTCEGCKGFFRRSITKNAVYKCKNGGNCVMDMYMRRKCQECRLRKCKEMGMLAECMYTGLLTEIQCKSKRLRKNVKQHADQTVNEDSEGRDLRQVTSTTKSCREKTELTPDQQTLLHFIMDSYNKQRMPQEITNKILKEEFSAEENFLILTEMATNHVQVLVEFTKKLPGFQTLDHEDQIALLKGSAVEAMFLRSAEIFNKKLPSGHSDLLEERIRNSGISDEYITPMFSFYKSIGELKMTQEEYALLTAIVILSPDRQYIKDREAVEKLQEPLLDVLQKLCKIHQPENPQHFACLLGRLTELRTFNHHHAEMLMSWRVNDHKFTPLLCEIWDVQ
Chain of Vitamin D3 receptor (Homo sapiens) (P11473 whole entry, looked up): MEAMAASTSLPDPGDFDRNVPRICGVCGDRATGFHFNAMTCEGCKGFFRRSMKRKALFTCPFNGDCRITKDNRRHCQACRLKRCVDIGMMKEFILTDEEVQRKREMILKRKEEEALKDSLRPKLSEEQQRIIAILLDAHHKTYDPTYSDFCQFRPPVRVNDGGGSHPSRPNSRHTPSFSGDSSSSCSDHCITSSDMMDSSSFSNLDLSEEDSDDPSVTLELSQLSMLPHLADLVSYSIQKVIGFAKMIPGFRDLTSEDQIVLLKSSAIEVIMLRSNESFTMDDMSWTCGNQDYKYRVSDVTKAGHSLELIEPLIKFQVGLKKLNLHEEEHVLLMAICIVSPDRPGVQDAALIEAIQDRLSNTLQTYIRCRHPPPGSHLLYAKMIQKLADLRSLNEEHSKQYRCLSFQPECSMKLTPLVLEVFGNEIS
Chain of Peroxisome proliferator-activated receptor delta (Homo sapiens) (Q03181 whole entry, looked up): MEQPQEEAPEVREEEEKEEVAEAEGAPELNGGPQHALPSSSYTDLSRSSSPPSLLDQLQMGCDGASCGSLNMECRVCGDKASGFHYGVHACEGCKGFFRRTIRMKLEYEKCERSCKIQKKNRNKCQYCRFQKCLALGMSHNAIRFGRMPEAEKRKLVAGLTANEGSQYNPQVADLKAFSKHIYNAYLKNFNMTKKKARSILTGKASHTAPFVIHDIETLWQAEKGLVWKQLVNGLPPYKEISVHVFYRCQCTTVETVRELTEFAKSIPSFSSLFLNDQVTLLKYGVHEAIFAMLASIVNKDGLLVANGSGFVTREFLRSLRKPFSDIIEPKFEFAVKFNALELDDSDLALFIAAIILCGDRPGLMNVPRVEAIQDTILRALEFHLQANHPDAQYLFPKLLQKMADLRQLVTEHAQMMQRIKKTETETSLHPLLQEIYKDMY

Structure (SMILES)	Potency [1]	outcome [2]	Potency [3]	Potency [4]	Potency [5]	Potency [6]	outcome [7]	Potency [8]	Potency [9]	outcome [10]	Potency [11]	Potency [12]	Potency [13]	Potency [14]	Potency [15]	outcome [16]	outcome [17]	Potency [18]	outcome [19]
C[C@@H]1C[C@H]2[C@@H]3CCC4=CC(=O)C=C[C@]4(C)[C@@]3(F)[C@@H](O)C[C@]2(C)[C@@]1(O)C(=O)COP(=O)(O)O	inactive	inactive	inactive	inactive	inactive	inactive	inactive	inactive	inactive	inactive	inactive	inactive	inactive	inactive	inactive	inactive	–	–	–
CC(C)(C)C1(CCc2ccc(Cl)cc2)CO1 (centres undefined)	inactive	inactive	inactive	–	inactive	inactive	inactive	inactive	inactive	inactive	inactive	inactive	inactive	inactive	inactive	–	inactive	inactive	–
Nc1ccc(S(=O)(=O)NCc2ccccc2)cc1	–	inactive	–	inactive	inactive	inactive	inactive	inactive	–	inactive	inactive	inactive	inactive	inactive	inactive	inactive	inactive	inactive	–
CCCCCC	inactive	–	inactive	–	inactive	inactive	–	inactive	inactive	inactive	inactive	inactive	inactive	inactive	inactive	inactive	inactive	inactive	–
CC[C@@H](CO)NCCN[C@@H](CC)CO	–	inactive	–	–	inactive	inactive	–	–	inactive	inactive	inactive	inactive	inactive	inactive	inactive	inactive	–	–	–
CC[C@H]1OC(=O)[C@H](C)[C@@H](O[C@H]2C[C@@](C)(OC)[C@@H](O)[C@H](C)O2)[C@H](C)[C@@H](O[C@@H]2O[C@H](C)C[C@H](N(C)C)[C@H]2O)[C@](C)(O)C[C@@H](C)CN(C)[C@H](C)[C@@H](O)[C@]1(C)O	–	inactive	–	–	–	inactive	inactive	inactive	2.9 µM (active)	inactive	inactive	inactive	inactive	inactive	inactive	inactive	–	–	–
COc1ccc(/C=C/C(=O)c2ccc(OC)cc2OC)cc1	inactive	inactive	–	11.9 µM (active)	inactive	inactive	inactive	–	inactive	inactive	inactive	inactive	inactive	inactive	inactive	–	–	inactive	–
Oc1ccc2c(c1)Cc1ccccc1-2	inactive	–	inactive	inactive	inactive	inactive	–	–	inactive	inactive	inactive	inactive	inactive	inactive	inactive	inactive	–	–	inactive
Cc1ccc2c(c1)CCCN2	inactive	inactive	–	inactive	–	inactive	–	inactive	inactive	inactive	inactive	inactive	inactive	inactive	inactive	inactive	–	–	–
C[C@H](CS)C(=O)N1CCC[C@H]1C(=O)O	–	–	inactive	–	inactive	inactive	–	–	–	inactive	inactive	inactive	inactive	inactive	inactive	inactive	–	–	–
O=c1[nH][nH]c(=O)c2cc([N+](=O)[O-])ccc12	–	inactive	inactive	inactive	inactive	inactive	inactive	inactive	inactive	inactive	inactive	inactive	inactive	inactive	inactive	inactive	–	–	–
O=S(=O)(Cl)c1c(Cl)cccc1Cl	inactive	inactive	inactive	inactive	inactive	inactive	–	inactive	inactive	inactive	inactive	inactive	inactive	inactive	inactive	inactive	–	–	–
CC[C@H]1OC(=O)[C@H](C)[C@@H](O[C@H]2C[C@@](C)(OC)[C@@H](O)[C@H](C)O2)[C@H](C)[C@@H](O[C@@H]2O[C@H](C)C[C@H](N(C)C)[C@H]2O)[C@](C)(O)C[C@@H](C)/C(=N\OCOCCOC)[C@H](C)[C@@H](O)[C@]1(C)O	inactive	inactive	inactive	–	inactive	–	inactive	inactive	–	inactive	inactive	inactive	inactive	inactive	inactive	inactive	inactive	inactive	–
CCC(CO)(CO)CO	inactive	inactive	inactive	inactive	inactive	inactive	–	inactive	inactive	inactive	inactive	inactive	inactive	inactive	inactive	inactive	inactive	inactive	–
CCN(CC)c1ccc(C(=C2C=CC(=[N+](CC)CC)C=C2)c2ccc(S(=O)(=O)O)cc2S(=O)(=O)[O-])cc1	–	inactive	27.5 µM (active)	inactive	–	inactive	–	–	inactive	inactive	43.6 µM (active)	inactive	8.63 µM (active)	12.2 µM (active)	19.5 µM (active)	–	–	–	–
CC(=O)C(=O)CC(C)C	–	inactive	inactive	inactive	inactive	inactive	inactive	inactive	inactive	inactive	inactive	inactive	inactive	inactive	inactive	inactive	–	–	inactive
Cc1ccc(Cl)cc1N	inactive	inactive	inactive	inactive	inactive	inactive	inactive	inactive	inactive	inactive	inactive	inactive	inactive	inactive	inactive	inactive	inactive	inactive	inactive
O=C(Oc1ccccc1)c1ccc2ccccc2c1O	inactive	inactive	inactive	inactive	inactive	–	inactive	–	inactive	inactive	inactive	inactive	inactive	inactive	inactive	inactive	–	–	inactive
